Screens deposited in PubChem by several laboratories.
Hsp70 act: switches on Hsp70 transcription. HeLa Hsp70 promoter luciferase reporter, luminescence; scaled: vehicle 0, proteasome-inhibitor control 100%. activation, % at 10 µM. actives 0.04% (n = 200,000). AID 1203;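 active means activation above the mean across all tested compounds plus 3 SD, cutoff set per campaign, cut at about 5.5% in these data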
S1P4 antagonist: blocks the human S1P4 receptor | O95977 | S1P4-expressing cells, antagonist mode, reporter read-out | inhibition, % at 4.98 µM | actives 0.26% (n = 220,000) | AID 1510; in the data active means inhibition above about 29%
S1P3 antag: S1P3 (human) receptor antagonism; AID 485; actives 0.27% (n = 170,000); CHO S1P3 NFAT-BLA reporter, FRET fluorescence, antagonist mode; Q99500; inhibition, % at 4.98 µM;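 active means inhibition above the plate cutoff, the mean inhibition of test wells on that plate plus 3 SD, cut at about 28% in these data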;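 further: cells challenged with S1P at its EC80 of 0.8 µM; blue over green emission ratio from cleaved BLA substrate after 4 h stimulation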
Ins promoter up: MIN6 insulin promoter up-regulation; MIN6 insulin promoter-GFP reporter, high-content imaging; hits give high values; actives 0.3% (n = 190,000); z-score at 5 µM;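 active means z-score above 3 at 5 µM with at least 500 cells counted in the well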
Insulin prom inh: TRM-6 insulin promoter activity inhibition | TRM-6 cells (human fetal islet line), insulin promoter-eGFP reporter, imaging; reporter expression induced with tamoxifen | inhibition, % at 2 µM | actives 0.9% (n = 130,000);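 active means inhibition above the mean plus 3 SD, with well images judged a real hit on visual review, cut at about 60% in these data, passing the limit was not always enough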
S1P4 ag: agonists of human S1P4 receptor; O95977; actives 0.35% (n = 220,000); activation, % at 4.98 µM; S1P4-expressing cell line, agonist reporter assay; in the data active means activation above about 11%
S1P4 agonist cf: confirmation of human S1P4 receptor agonists. activation, % at 4.98 µM. AID 1523. shares compounds with S1P4 ag. actives 7% (n = 740). S1P4 agonist cell-based reporter assay; in the data active means activation above about 12%
S1P1 agonist: human S1P1 agonism as S1P4 agonist counter-screen; shares compounds with S1P4 ag; S1P1 agonist cell-based assay, activation; activation, % at 4.98 µM; actives 4% (n = 740); AID 1563; in the data active means activation above about 21%
Target sequence (P21453 whole entry, looked up): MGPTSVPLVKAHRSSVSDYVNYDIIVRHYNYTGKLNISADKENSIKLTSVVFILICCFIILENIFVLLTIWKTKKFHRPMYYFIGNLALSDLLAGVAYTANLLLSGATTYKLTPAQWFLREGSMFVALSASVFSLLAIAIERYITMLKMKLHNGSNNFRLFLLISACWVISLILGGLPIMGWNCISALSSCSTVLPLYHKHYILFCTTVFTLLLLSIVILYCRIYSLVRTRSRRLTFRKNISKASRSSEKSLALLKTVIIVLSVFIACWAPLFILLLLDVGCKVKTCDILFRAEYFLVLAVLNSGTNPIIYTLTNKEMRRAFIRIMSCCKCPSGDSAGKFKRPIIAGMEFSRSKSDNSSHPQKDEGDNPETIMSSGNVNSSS
S1P4 antag conf: human S1P4 antagonism, confirmation | shares compounds with S1P4 antagonist | S1P4-expressing cell line, antagonist mode, reporter read-out | inhibition, % at 4.98 µM | actives 71% (n = 520); in the data active means inhibition above about 30%
S1P1 antagonist: human S1P1 antagonism as S1P4 antagonist counter-screen; shares compounds with S1P4 antagonist; cell-based S1P1 antagonist counterscreen, inhibition; inhibition, % at 4.98 µM; actives 37% (n = 520); AID 1564; in the data active means inhibition above about 40%;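 further: receptor stimulated with S1P near its EC80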
Large screens that a line does not name were inactive (follow-up assays come after a bar, where shown). Hits are enriched below; roughly 1.5% of the tested compounds scored in any of these assays.

CC(C)(C)OC(=O)N[C@@H](Cc1ccccc1)c1nnc(S(=O)(=O)Cc2cccc(F)c2)o1	S1P4 antagonist 78 (no result: Ins promoter up) | S1P4 antag conf 94 | S1P1 antagonist inactive
COc1nc(C)nc2c1ccc1ccccc12	none (no result: S1P3 antag, Ins promoter up)
CCC1OC23CCCCC2C(C#N)(C(=N)O3)C1(C#N)C#N (stereo not given)	none (no result: S1P3 antag)
COc1ccc(CS(=O)(=O)/C(Cl)=C(/Cl)C(=O)Nc2ccc(OC)nc2)cc1	S1P4 antagonist 80 (no result: S1P3 antag) | S1P4 antag conf 119 | S1P1 antagonist 85
Clc1ccc2nc(N3CCNCC3)nc(-c3ccccc3)c2c1	S1P4 antagonist 30.0, S1P4 ag 20.4 (no result: S1P3 antag) | S1P4 agonist cf 12.5 | S1P1 agonist inactive | S1P4 antag conf 39.1 | S1P1 antagonist inactive
O=C1C(Cl)=C(Nc2ccc(O)cc2)C(=O)c2ccccc21	S1P4 antagonist 90.1, S1P4 ag 13.6 (no result: Hsp70 act, Ins promoter up, Insulin prom inh) | S1P4 agonist cf inactive | S1P1 agonist inactive | S1P4 antag conf 104.6 | S1P1 antagonist 64.8
COc1cc(/C=N/NC(=O)CNC(=O)c2ccccc2)ccc1OC(=O)c1cccs1	none (no result: S1P3 antag, Insulin prom inh)
CCOc1ccc(NC(=O)Nc2cc(OCC(F)(F)F)cc(OCC(F)(F)F)c2)cc1	S1P4 antagonist 90 (no result: Insulin prom inh) | S1P4 antag conf 113 | S1P1 antagonist inactive
Cc1c(Cl)c([N+](=O)[O-])nn1Cc1ccc(C(=O)Nc2ccc(Cl)cn2)o1	none (no result: Ins promoter up)
Cc1cc(C(=O)N2CCC(C(=O)O)CC2)c(C)o1	none (no result: Hsp70 act, Ins promoter up, Insulin prom inh)
COc1ccc(C(=O)C(CCC(CNC(C)(C)C)C(=O)c2ccc(OC)cc2)CNC(C)(C)C)cc1 (stereo not given)	S1P4 antagonist 73, Ins promoter up inconclusive (no result: Insulin prom inh) | S1P4 antag conf 37 | S1P1 antagonist inactive
COc1ccc2cc(C(=O)NCc3ccccc3)c(=Nc3ccc(C(=O)O)cc3)oc2c1	none (no result: Insulin prom inh)
CC1OC23CCCCC2C(C#N)(C(=N)O3)C1(C#N)C#N (stereo not given)	Insulin prom inh 77, S1P4 ag 12 (no result: S1P3 antag) | S1P4 agonist cf inactive | S1P1 agonist inactive
COC(=O)c1ccc(NC(C)=O)o1	none (no result: S1P3 antag, Insulin prom inh)
CCC(=O)Nc1ccc(C(=O)CSc2nnc(-c3ccc(NS(C)(=O)=O)cc3)n2C)cc1OC	none
Cc1cc(NC(=O)c2ccc([N+](=O)[O-])o2)ccc1NC(=O)c1ccco1	S1P4 antagonist 89.6 | S1P4 antag conf 107.4 | S1P1 antagonist 58.2
COc1ccccc1C(=O)N/C(=C\c1ccc(Br)cc1)C(=O)NCC(=O)O	none
CC(=O)c1ccc(-c2ccc(C(=O)N3CCCc4ccccc43)o2)cc1	none
COC(=O)N/N=C/c1ccccc1	none (no result: Insulin prom inh)
O=C(O)c1ccc(N=c2oc3cc(O)ccc3cc2C(=O)NCc2ccccc2)cc1	S1P4 ag 38 (no result: Insulin prom inh) | S1P4 agonist cf inactive | S1P1 agonist inactive
COC(=O)c1ccc(NC(=O)CCn2c(=O)oc3ccccc32)cc1	S1P4 ag 13 | S1P4 agonist cf inactive | S1P1 agonist inactive
CCOC(=O)N1CCN(C(=O)c2cc(-c3ccc(OCC)cc3)nc3ccccc23)CC1	none
CCOC(=O)c1cc(NC(=O)c2ccc(OC)cc2)c(=O)oc1-c1ccccc1	S1P4 ag 22 (no result: S1P3 antag) | S1P4 agonist cf inactive | S1P1 agonist inactive
COc1ccc(C2C=C(c3ccc(C)cc3)Nc3ncnn32)cc1 (stereo not given)	S1P4 antagonist 29.2 (no result: S1P3 antag) | S1P4 antag conf 43.3 | S1P1 antagonist 43.6
CCOC(=O)c1c(C)n(C)c2ccc(OC(=O)c3ccco3)cc12	none (no result: S1P3 antag)
Cc1cccc(NC(=S)N2CCN(S(=O)(=O)c3cccc(F)c3)CC2)c1	S1P4 ag 20 | S1P4 agonist cf inactive | S1P1 agonist inactive
COc1cc(NS(=O)(=O)c2cccc3nsnc23)c(C(=O)O)cc1OC	none
NC(=O)c1cc2ccccc2oc1=NCc1ccccc1	none (no result: S1P3 antag)
CC(Oc1ccc(Cl)cc1Cl)c1nc(-c2ccccn2)no1 (stereo not given)	none (no result: S1P3 antag)
COC(=O)c1cc(NC(=O)c2ccc(OC)cc2)c(=O)oc1C	none (no result: Insulin prom inh)
